Pf Dd2 inh: Plasmodium falciparum Dd2 growth inhibition | P. falciparum Dd2 growth, SYBR Green, 72 h | Potency, µM (highest dose often 28.9 µM), for inactives: at the highest dose activity, negative = inhibition, usual class: inhibitors | hit rate 4.3% among 120,000 | AID 1347417; active means well fitted inhibition curve with a large enough effect;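 further: plate controls were DMSO vehicle for no effect and reference drug for full effect; nearly all actives have a fitted effect of over 65% in size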
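Readout: SYBR Green fluorescence, 485 nm excitation, 535 nm emission, after ~16 h lysis at 37C. Before that, Dd2-infected red cells (2.5% hematocrit) grew 72 h with compound, 29 uM top final concentration.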
* hit, by the source's call; i = inactive; [ ] = dose if it differs, or a comment. Only a selection was taken, and hits are over-represented in it overall. Potency means the concentration at half of the fitted maximal effect.

SMILES	Pf Dd2 inh
O=C1COc2ccc(-c3ccsc3)nc2CN1Cc1ccc(C(F)(F)F)cc1	7.9µM*
COc1ccc(-c2noc([C@@H]3CCCN3C3CCCCC3)n2)cn1	i
O=C(NCc1ccccc1)c1ccccc1OC1CN(Cc2ccsc2)C1	4µM*
O=c1c2nc(-c3cccc(C(F)(F)F)c3)ccc2ncn1Cc1ccccn1	-8%[44.1 µM]
CC(=O)N1CCCc2cc(S(=O)(=O)N3CCC(C(=O)Nc4c(C)cccc4C)CC3)ccc21	-9%
COc1ccc(NC(=O)Cn2c(SCc3cc(C)ccc3C)nc3ccncc32)c(OC)c1OC	-17%
OC1CCOC2(CCN(Cc3ccccc3OC(F)(F)F)CC2)C1 (stereo unspecified)	5.6µM*
O=C(CCCc1ccccc1)NCCc1noc(-c2cccnc2)n1	i
O=C(NCc1ccc(F)cc1)c1cc(C2CC2)nc2onc(C3CCNCC3)c12	10µM*
COCCCNC(=O)c1ccc(-n2c(-c3ccccc3)cc3c2CCCCC3)cc1	5µM*
CC(C)CN1CCCC(COc2ccccc2C(=O)NC2CC2)C1 (stereo unspecified)	i
CC(C)C[C@@H]1N[C@H](C(=O)NCCN(C)C)Cc2cn(Cc3ccccn3)c3cccc1c23	-19%[44.1 µM]
O=C(NCCc1c[nH]c2ccccc12)C1CC(=O)N(c2n[nH]c3cccc(F)c23)C1 (stereo unspecified)	-10%
CCn1cnnc1CC1CCCN(C(=O)Nc2ccc(C(=O)OC)cc2)C1 (stereo unspecified)	i
CN1C(=O)CC(C(=O)O)C12CCN(Cc1nn(C)c3cccc(Cl)c13)CC2 (stereo unspecified)	1%
O=C1CCN(Cc2cccnc2)CCCC(C(=O)NC2CCCC2)CCN1 (stereo unspecified)	-3%
COc1cccc(-c2cc(C(=O)Nc3cc(Cl)ccc3O)on2)c1	1µM*
C#CCN(C)C(=O)[C@@H]1CCCN1[C@@H](C(=O)NC)c1ccccc1	-8%[44.1 µM]
CC1=C(C(=O)Nc2ccccc2)C(c2cccc(C)c2)N2C(CC(=O)NC3CC3)=CSC2=N1 (stereo unspecified)	-14%
CC(C)CCN1C(=O)CC[C@]2(C(=O)N3CCOCC3)CCCC[C@@H]12	-19%
COC(=O)c1c(NC(=O)c2cccc(OC)c2)sc2c1CCC(C(C)(C)C)C2 (stereo unspecified)	-4%
O=C(c1cccn2c(=O)c3cc(Cl)ccc3nc12)N1CCN(c2ccccc2F)CC1	i
Cc1ccccc1C(=O)Nc1ccc2nc(Nc3cccc(C(F)(F)F)c3)cc(C)c2c1	-9%
Cc1cnc(C(=O)NC2C[C@H]3CC[C@@H](C2)N3C(=O)c2cc(F)ccc2F)cn1 (stereo partly specified)	-10%
Cc1cccc(C(=O)N2CCCC(c3cc(N4CCOCC4)ncn3)C2)c1 (stereo unspecified)	-2%
SMILES	Pf Dd2 inh
Cc1cccc(C)c1NC(=O)CSc1nc2ccccc2c2nc(CCc3c(C)n[nH]c3C)nn12	21%
CN(C)c1cccc(-c2cnc(Nc3ccc4c(c3)OCCO4)c3c2CCO3)c1	-29%[44.1 µM]
CC(C(=O)O)N1CC2(CCC1=O)CCN(C(=O)N1CCCC1)CC2 (stereo unspecified)	3%
COc1ccc(C2C(C(=O)Nc3ccc(C)cc3C)=C(C)Nc3nc(SC)nn32)cc1OC (stereo unspecified)	15%
Cn1cc(CN2CCCC23CCN(c2ccnc4c(C(F)(F)F)cccc24)CC3)cn1	i
CCCNC(=O)O[C@@H]1CC[C@]2(C)C(CC[C@@H](O)[C@H]2CC(=O)NCc2ccc(F)cc2)[C@]1(C)CO (stereo partly specified)	i
Cc1ccc(C(=O)N2CCC(Cn3c(C)cnc3C3CCC3)CC2)cn1	-8%
COc1ccc(-c2oc3ncn4nc(COc5c(C)cccc5C)nc4c3c2-c2ccc(OC)cc2)cc1	11µM*
O=C1COCC2(CN1Cc1cccc(OC(F)(F)F)c1)CN(c1ccccc1F)C2	2.5µM*
Cc1ccc(N2CCN(C(=O)c3ccc4c(c3)N(C)C3CCCCN3C4=O)CC2)cc1 (stereo unspecified)	3%
CC(=O)N1CCCC2(C1)C(=NC1CCCC1)NC(=O)N2c1cc(F)cc(F)c1 (stereo unspecified)	-13%
CCC[C@H]1CN(S(=O)(=O)c2ccc(-c3ccn[nH]3)o2)C[C@@H]1N	i
C[C@@H](NC(=O)C1CCCCC1)c1onc(-c2ccc(F)cc2)c1C(=O)O	10%[44.1 µM]
CC1CCN(c2ccc(NC(=O)c3cccc(Cl)c3)cc2C(=O)O)CC1	3%
CC(C)(C(=O)N1Cc2cnn(Cc3ccc(F)cc3)c2C1)c1ccccc1	-13%
Cc1cnc(=O)[nH]c1SCC(=O)Nc1cc(C(F)(F)F)ccc1Cl	5%
COc1ccc(C(=O)NCC2CCOC2)cc1OC1CCN(C(C)C)CC1 (stereo unspecified)	-15%
O=C(c1ccc(F)cc1)N1CCC2(CC1)CN[S+](=O)([O-])c1ccccc1N2	-20%
Cc1cccc(CNC(=O)c2ccc3c(c2)N(C)C2CCCCN2C3=O)c1 (stereo unspecified)	4µM*
Cc1nc2ncccn2c1C(=O)N1CCn2nc(CO)cc2C1	2%
COc1ccc(-c2ccc3c(c2)C(=O)N2CCN(C(=O)CC(C)(C)C)C[C@@H]2C(=O)N3)cc1	i
O=C1CCC2(CNC(=O)c3cccnc3)CCCC=C2N1 (stereo unspecified)	-20%
CCNc1ncnc2sc3c(c12)CCN(C(=O)CCOC)C3	-14%
COc1ccc(-c2noc(-c3nc(-c4ccccc4F)no3)n2)cc1OC	22%
COc1cc(OC)c(NC(=O)COc2ccccc2-c2nnc(-c3ccccc3)o2)cc1Cl	12%
SMILES	Pf Dd2 inh
O=C(c1ccccn1)N1CCC(N2Cc3ccccc3C2=O)CC1	23%
CCN(CC1CCCO1)C(=O)C1CCN(c2nc(-c3ccccc3)nc3c2CCC3)CC1 (stereo unspecified)	11µM*
O=C1Cc2c(-c3cccc4ccccc34)n[nH]c2CN1Cc1ccccn1	-4%[44.1 µM]
Cc1ccc(CNC(=O)CN2C(=O)NC3(CCOCC3)C2=O)cc1	27%
O=C(COc1ccccc1)N[C@H]1[C@H](O)[C@H](O)C[C@@H]1c1ccc(N2CCOCC2)nc1	-6%[44.1 µM]
Cn1cccc1CN1CCCC(c2nn(-c3ccccc3)c(=O)[nH]2)C1 (stereo unspecified)	i
COc1ccc(OC)c(S(=O)(=O)N[C@H]2CO[C@H]3[C@@H]2OC[C@H]3OC(=O)Nc2ccc(Oc3ccccc3)cc2)c1	-24%
CC(C)NS(=O)(=O)c1cc(C(=O)O)cc(-c2ccc3c(c2)OCO3)c1	-3%
Nc1c(C(=O)Nc2ccc(OC(F)(F)F)cc2)sc2nc(-c3ccncc3)ccc12	i
CCOCCCNC(=O)[C@H]1CCC[C@H]1NC(=O)c1ccc(OC)nc1	10%
CC(=O)C1=C(c2ccc(Cl)c(Cl)c2)N(C(C)=O)n2c(C)nnc2S1	2.8µM*
CCCNC(=O)[C@@H]1Cc2cn(Cc3c(C)noc3C)c3cccc(c23)[C@H](CC(C)C)N1	11µM*
CCCN1C(=O)Cc2ccccc2C1C(=O)NCc1ccc(F)cc1F (stereo unspecified)	-23%
COc1cc(C)c2c(c1C)C[C@H](C(C)C(=O)N1CCN(c3ccc(F)cc3)CC1)CC2 (stereo partly specified)	-10%[44.1 µM]
COCCOc1ccc(C(=O)N[C@@H]2CN(C3CCN(C)CC3)CCC[C@H]2O)cc1	-18%[44.1 µM]
CCSc1nc(-c2ccccc2)nc2c1Cc1c(CO)cnc(C)c1O2	11%
CN1CCN(c2ncc3c(n2)CCN(Cc2ccc(Br)s2)C3)CC1	-9%

Compound activity from PubChem.
